Results reported in PubChem BioAssay (NCATS).
Inconclusive results are not listed. Activity calls are given as the source filed them. Calls come from the whole dose curve; as a rule, active = well fitted curve in the direction sought with a large enough effect; inconclusive = small, poorly fitted or top-dose-only effect, or another doubt; inactive = no such curve, though single readings can be large; an effect the other way counts as inactive or inconclusive.

How the values were obtained:
HaCat [1] = assay: Cytotoxic Profiling of Annotated Libraries Using Quantitative High-Throughput Screening (AID 1296008); conditions: Five cell lines viability, CellTiter-Glo ATP luminescence, 48-72 h; max response: hits give low values; note: nearly all actives have a fitted effect of over 60% in size; note: potency is the fitted concentration of half-maximal effect; for max response: % is set by controls: 0 for no effect and ±100 for the full control effect
Summary of the method: (§1)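 Compounds were pin-transferred onto cells and incubated 48 or 72 hr at 37 degree Celsius, 95% humidity. CellTiter-Glo was added, plates sat 10 min at room temperature, then ATP-coupled luminescence was imaged as the viability read-out.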

KB-3-1 = assay: as above; conditions: Five cell lines viability, CellTiter-Glo ATP luminescence, 48-72 h; max response: hits give low values
Summary of the method: as §1

HACAT [2] = assay: qHTS assay to identify novel small-molecules to repurpose for Merkel cell carcinoma treatment (AID 1296009); conditions: MCC and control cell lines, CellTiter-Glo viability, 72 h; series mostly up to 44.8 µM; note: nearly all actives have a fitted effect of over 60% in size
Summary of the method: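 qHTS format: cells treated with library compounds in DMSO across 8 (NPC) or 11 (MIPE) concentrations. Readout after 72 hr at 37 degree celsius was CellTiter-Glo luminescence.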

CAOV3 = assay: Primary qHTS to identify gynecologic anti-cancer compounds using libraries of approved drugs and bioactive compounds (AID 1345084); conditions: Gynecologic cancer cell panel viability, ATPlite luminescence, 48 h; series mostly up to 57.5 µM; note: nearly all actives have a fitted effect of over 55% in size; note: potency is the fitted concentration of half-maximal effect; for activity change, negative = cytotoxicity: % is set by controls: 0 for no effect and ±100 for the full control effect
Summary of the method: (§2)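 Cells, 1,000 per well, plated 16 h, then exposed 48 h at 37 C to compounds. Viability by ATPlite luminescence after 15 min at room temperature.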

CASKI = assay: as above; conditions: Gynecologic cancer cell panel viability, ATPlite luminescence, 48 h; series mostly up to 57.5 µM
Summary of the method: as §2

Es-2 = assay: as above; conditions: Gynecologic cancer cell panel viability, ATPlite luminescence, 48 h; series mostly up to 57.5 µM
Summary of the method: as §2

HeLa = assay: as above; conditions: Gynecologic cancer cell panel viability, ATPlite luminescence, 48 h; series mostly up to 57.5 µM
Summary of the method: as §2

Hek293T = assay: as above; conditions: Gynecologic cancer cell panel viability, ATPlite luminescence, 48 h, control line for the selectivity index; series mostly up to 57.5 µM
Summary of the method: as §2

JEG-3 = assay: as above; conditions: Gynecologic cancer cell panel viability, ATPlite luminescence, 48 h; series mostly up to 57.5 µM
Summary of the method: as §2

C33A = assay: as above; conditions: Gynecologic cancer cell panel viability, ATPlite luminescence, 48 h; series mostly up to 57.5 µM
Summary of the method: as §2

NIH3T3 = assay: Cytotoxic Profiling of Annotated Libraries Using Quantitative High-Throughput Screening (AID 1296008); conditions: Five cell lines viability, CellTiter-Glo ATP luminescence, 48-72 h; max response: hits give low values; note: nearly all actives have a fitted effect of over 60% in size; note: potency is the fitted concentration of half-maximal effect; for max response: % is set by controls: 0 for no effect and ±100 for the full control effect
Summary of the method: as §1

CC(C)CCC[C@@H](C)[C@H]1CC[C@H]2[C@@H]3CC(=O)[C@H]4C[C@@H](O)CC[C@]4(C)[C@H]3CC[C@]12C
inactive: outcome (HaCat [1]) | max response (KB-3-1) -11.4% | Potency (HACAT [2]) | Potency (CAOV3) | Potency (CASKI) | Potency (Es-2) | Potency (HeLa) | Potency (Hek293T) | Potency (JEG-3)

CC(=O)O[C@@H]1[C@@H](O)[C@H](O[C@H]2CC[C@]34C[C@]35CC[C@]3(C)[C@@H]([C@@]6(C)CC[C@@H](C(C)(C)O)O6)[C@@H](O)C[C@@]3(C)[C@@H]5C[C@H](O[C@@H]3O[C@H](CO)[C@@H](O)[C@H](O)[C@H]3O)[C@H]4C2(C)C)OC[C@H]1O
inactive: outcome (HaCat [1]) | outcome (KB-3-1) | Potency (HACAT [2]) | Potency (C33A) | Potency (CAOV3) | Potency (CASKI) | Potency (Es-2) | Potency (HeLa) | Potency (Hek293T) | Potency (JEG-3)

CC1OC(O[C@H]2CC[C@@]3(C)C(CC[C@]4(C)C3CC=C3C5CC(C)(C)CC[C@]5(C(=O)OC5OC(CO)C(OC6OC(COC7OCC(O)C(O)C7O)C(O)C(O)C6O)C(O)C5O)CC[C@]34C)C2(C)C)C(O)C(O)C1OC1OCC(OC2OCC(O)C(O)C2O)C(O)C1O (some centres not stated)
inactive: outcome (KB-3-1) | max response (NIH3T3) -4.7% | activity change, negative = cytotoxicity (C33A) 24.4% [at 6.55 µM] | activity change, negative = cytotoxicity (CAOV3) 3.53% [at 6.55 µM] | activity change, negative = cytotoxicity (CASKI) -2% [at 6.55 µM] | activity change, negative = cytotoxicity (Es-2) 0.974% [at 6.55 µM] | activity change, negative = cytotoxicity (HeLa) -5.59% [at 6.55 µM] | activity change, negative = cytotoxicity (Hek293T) 2.21% [at 6.55 µM] | activity change, negative = cytotoxicity (JEG-3) 7.58% [at 6.55 µM]

COCCOc1ccc(N2CCN(CCn3ncc4c3nc(N)n3nc(-c5ccco5)nc43)CC2)cc1
inactive: max response (HaCat [1]) 2.38% | max response (KB-3-1) -29.2% | max response (NIH3T3) 0.99% | Potency (C33A) | Potency (CAOV3) | Potency (CASKI) | Potency (Es-2) | Potency (HeLa) | Potency (Hek293T) | Potency (JEG-3)

NC[C@@](O)(c1ccc(Cl)cc1)c1ccc(-c2cn[nH]c2)cc1
active: Potency (HaCat [1]) 8.2 µM | Potency (KB-3-1) 11.6 µM | Potency (NIH3T3) 5.17 µM | Potency (C33A) 22.4 µM | Potency (CASKI) 28.2 µM | Potency (HeLa) 25.1 µM | Potency (Hek293T) 28.2 µM

COc1ccc2nc(S(=O)(=O)Cc3ncc(C)c(OC)c3C)[nH]c2c1
inactive: max response (HaCat [1]) -8.8% | max response (KB-3-1) -6.6% | Potency (C33A) | Potency (CAOV3) | Potency (CASKI) | Potency (Es-2) | Potency (HeLa) | Potency (Hek293T) | Potency (JEG-3)

C=C[C@]1(C)C=C2CCC3C(C)(CCC[C@@]3(C)C(=O)O)C2CC1 (some centres not stated)
inactive: max response (HaCat [1]) -0.617% | max response (KB-3-1) 8.11% | max response (NIH3T3) -2.38% | Potency (C33A) | Potency (CAOV3) | Potency (CASKI) | Potency (Es-2) | Potency (HeLa) | Potency (Hek293T) | Potency (JEG-3)

COC1CC(O[C@H]2CC[C@@]3(C)C(CCC4C3[C@H](OC(C)=O)[C@@H](OC(=O)/C=C/c3ccccc3)[C@]3(C)C(C(C)=O)CC[C@]43O)C2)OC(C)C1OC1CC(OC)C(OC2CC(OC)C(OC3OC(C)C(OC4OC(CO)C(O)C(O)C4O)C(OC)C3O)C(C)O2)C(C)O1 (some centres not stated)
inactive: max response (HaCat [1]) -18.9% | max response (KB-3-1) -0.895% | max response (NIH3T3) -9.54% | activity change, negative = cytotoxicity (C33A) -1.17% [at 6.55 µM] | activity change, negative = cytotoxicity (CAOV3) 6.87% [at 6.55 µM] | activity change, negative = cytotoxicity (CASKI) 1.19% [at 6.55 µM] | activity change, negative = cytotoxicity (Es-2) 0.971% [at 6.55 µM] | activity change, negative = cytotoxicity (HeLa) -3.04% [at 6.55 µM] | activity change, negative = cytotoxicity (Hek293T) -2.25% [at 6.55 µM] | activity change, negative = cytotoxicity (JEG-3) -2.34% [at 6.55 µM]

Cn1cc(S(=O)(=O)c2ccc(Cl)cc2)c2cccc(N3CCNCC3)c21
active: Potency (KB-3-1) 20.6 µM | Potency (NIH3T3) 18.4 µM
inactive: Potency (HeLa)

CC(C)C(C(=O)N(C)C(C)C(N)=O)N(C)C(=O)C1CCCN1C(=O)/C=C/C=C/C(O)C(C)O (configuration not stated)
inactive: max response (HaCat [1]) -10.3% | max response (KB-3-1) 7.9% | max response (NIH3T3) 2.29% | Potency (C33A) | Potency (CAOV3) | Potency (CASKI) | Potency (Es-2) | Potency (HeLa) | Potency (Hek293T) | Potency (JEG-3)
